In PubChem BioAssay AID493078 (National Center for Advancing Translational Sciences (NCATS), 2011):
The list shows a part of the results. Records with an inconclusive call do not appear. A number with no mark means an inactive call. The source made the active and inactive calls. Calls follow the shape of the dose curve; as a rule, active = well fitted activation curve with a large enough effect; inconclusive = small, poorly fitted or top-dose-only effect; inactive = flat fitted curve, though single readings scatter. Where a SMILES comes first, the peptide text is derived from it. The star is where a group is joined. OPac = O=C(CO*)c1ccccc1; Bz = O=C(c1ccccc1)*
Also: nearly all actives have a fitted effect of over 75% in size.
For activation in this document: 0% is about no effect.
Potency is read from the fitted curve at half-maximal effect.

These compounds were tested against Thyrotropin-releasing hormone receptor (Homo sapiens) (UniProt P34981) (assay: qHTS for Small Molecule Agonists and Allosteric Enhancers of Human TRH Receptor: Confirmation Screen for Agonists). Conditions: TRHR-expressing cells, agonist activation read-out; series mostly up to 46.1 µM; activation: at the top concentration.
Thyrotropin-releasing hormone receptor (Homo sapiens), sequence (P34981 whole entry, looked up): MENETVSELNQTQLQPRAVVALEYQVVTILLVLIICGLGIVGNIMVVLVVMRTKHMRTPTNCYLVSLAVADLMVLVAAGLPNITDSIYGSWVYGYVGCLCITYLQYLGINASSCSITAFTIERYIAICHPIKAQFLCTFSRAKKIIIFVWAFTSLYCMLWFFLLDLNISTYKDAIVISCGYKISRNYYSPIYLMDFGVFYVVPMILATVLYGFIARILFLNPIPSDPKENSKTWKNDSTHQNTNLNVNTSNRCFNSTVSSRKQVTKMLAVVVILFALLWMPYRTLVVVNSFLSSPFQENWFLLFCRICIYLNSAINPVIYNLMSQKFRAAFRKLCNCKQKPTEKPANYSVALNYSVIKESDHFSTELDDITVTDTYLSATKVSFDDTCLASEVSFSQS
Description: NIH Chemical Genomics Center [NCGC]
NIH Molecular Libraries Probe Centers Network [MLPCN]
Assay Submitter (PI): Marvin Gershengorn
This project aims to identify small drug-like molecules that activate (agonists) the thyrotropin releasing hormone (TRH) receptor (TRHR) or enhance its TRH-stimulated activity (allosteric enhancers). TRHR, a drug-accessible cell surface receptor expressed in specific brain regions, and its ligand TRH have been implicated in several central nervous system disorders, including depression and anxiety. Small molecule TRHR agonists or allosteric enhancers that are metabolically stable and able to cross the blood-brain barrier might serve as probes to elucidate the roles of brain TRH receptors in animal models, and might be valuable as lead compounds for the development of drugs to treat patients with central nervous system disorders.
Upon TRHR-Gq activation in TRHR cells, intracellular calcium is released from stores in the endoplasmic reticulum.
For the HTS assay freshly prepared cells are plated at a density of 2000/well in 3 ul of complete DMEM medium containing 10% serum in 1536-well plates and cultured over night at 37 C in a humidified incubator with 5% CO2. The next day, 2 ul of a no wash calcium dye (ABD Bioquest) was added to the cells and plates were incubated at room temperature for 1 hour. For the assay, assay plates were loaded into the FDSS kinetic plate reader. A 10 cycle (1 second/cycle) baseline measurement is taken and then the FDSS online 1536 pintool delivers 23 nl of compound library (as well as TRH controls) to the plate. The plate is measured for kinetically at 1 cycle/sec for 180 seconds and is considered to be the agonist portion of the assay (eg, compounds which activate a positive calcium response during this portion are flagged as potential agonists). Following the 180 second read, 1 ul of either an EC20 (positive modulation assay) is delivered by an onboard pipette head. Measurements are taken kinetically for an additional 180 seconds.
TRHR FDSS Screening Protocol
1. Reagent, 3 uL 2000 cells/well 1536 TC treated Black plate in media containing 10% FCS
2. Time, 18 hours, 33.5C 5% CO2 (cells grown at 37C)
3. Reagent, 2 uL ABD fluo-8 Ca dye
4. Time, 30 min-1.5hrs hours, Room temp (6 plates/batch)
5. Detector, EX 480/EM 530C, FDSS 10 cycles baseline (1sec/cycle)
6. Compound, 23 nL of stock solution from library
7. Detector, EX 480/EM 530C, FDSS 230 cycles (1sec/cycle) Agonist mode
8. Compound, 1 ul EC20 of TRH made up in HEPES HBSS, 10 nM final
9. Detector, EX 480/EM 530C, FDSS 100 cycles (1sec/cycle) Potentiator mode
With `NS(=O)(=O)c1cccc(NC(=O)CSc2nc3ccccc3n2-c2ccccc2)c1` the “activation” value was 1.92%.
In the case of `CCOC(=O)C1=C(O)/C(=C/c2cc(C)n(-c3ccccc3)c2C)N=C1C`, the “activation” value is reported as 0.557%.
`O=C1C(=O)N(CCCO)C(c2ccccc2)/C1=C(\O)c1ccc(Br)cc1` (stereo not given) was tested, and the “activation” value was -0.674%.
`Cc1c(/C=N\NC(=O)c2cc3ccccc3o2)c2ccccc2n1C` was tested, and the “activation” value was 1.06%.
With `CC1=C(C)CC(C(=O)NC(C)CCc2ccccc2)C(C(=O)O)C1` (stereo not given) the “activation” value was -0.557%.
With `C/C(=C\c1ccco1)CN1CCC(N2CCC(C(=O)N3CCOCC3)CC2)CC1` the “activation” value was 1.27%.
With `N#Cc1ccc(Oc2cc(C(F)(F)F)nc(-c3ccccn3)n2)cc1` the “activation” value was 0.518%.
With `CC(C)c1nnc(NC(=O)CCC(=O)N2CCN(c3cccc(Cl)c3)CC2)s1` the “activation” value was 0.507%.
In the case of `O=C(/C=C/c1ccc(N2CCOCC2)cc1)c1ccccc1`, the Potency is reported as 20.6 µM (active).
In the case of `O=C(CN1C(=O)c2cccc3cccc1c23)Nc1ccccc1`, the “activation” value is reported as -0.467%.
For `NC(N)=Nc1nc(-c2ccccc2)c2cc(Cl)ccc2n1`, the “activation” value was -0.768%.
For `Cc1ccc(Cl)c(OCC(=O)N2CCc3ccccc3C2)c1`, the “activation” value was 1.54%.
With `COc1ccc(Cl)cc1NC(=O)CN(C)Cc1ccc(OC)c(OC)c1` the “activation” value was 2.33%.
In the case of `CC(=O)N1CCN(CC(=O)Nc2ccc(C)c(F)c2)CC1`, the “activation” value is reported as 0.713%.
`CCOc1ncccc1C(=O)OCC(=O)N1c2ccccc2CC1C` (stereo not given) was tested, and the “activation” value was -0.311%.
`CCc1ccccc1NC(=O)/C(=C/c1ccccc1)c1ccccc1` was tested, and the “activation” value was 2.38%.
In the case of `Cc1cccn2c(=O)c3cc(C(=O)NC4CCCCC4)sc3nc12`, the “activation” value is reported as -0.406%.
With `COC(=O)c1cc(N2CCNCC2)nc2ccccc12` the “activation” value was -0.329%.
With `Cc1cc(C(=O)CCl)c(C)n1CC1COc2ccccc2O1` (stereo not given) the “activation” value was -0.57%.
With `O=c1o[nH]c(-c2ccccc2)c1N=Nc1c(F)cccc1Cl` the “activation” value was 1.97%.
In the case of `COc1ccc(OCc2n[nH]c(=S)n2N)cc1`, the “activation” value is reported as 5.54%.
`CC(=O)c1cc(NC(=O)c2ccccc2)c(=O)oc1/C=C/N(C)C` was tested, and the Potency was 20.6 µM (active).
In the case of `Cc1cc(S(=O)(=O)c2cc3ccc(O)c(C)c3oc2=O)ccc1F`, the Potency is reported as 20.6 µM (active).
For `CN(C(=O)CSc1nnc(Nc2ccccc2)s1)C1CCS(=O)(=O)C1` (stereo not given), the “activation” value was 1.65%.
`Cc1csc(CN(C)C(=O)CC2C(=O)NCCN2CC(C)(C)C)n1` (stereo not given) was tested, and the “activation” value was 0.768%.
For `C/C(=N/OC(=O)c1ccc(Br)cc1)c1ccc(C)cc1`, the “activation” value was 0.726%.
`O=C(Nc1ccccc1)c1cccnc1Nc1ccccc1` was tested, and the “activation” value was 0.548%.
For `CC1(C)Cc2c(cnn2-c2cccc(F)c2)C(NC(=O)c2cc[n+]([O-])cc2)C1` (stereo not given), the “activation” value was -0.329%.
With `Cn1cccc1C1(C(F)(F)F)NCCNC1=O` (stereo not given) the “activation” value was -0.557%.
With `CCc1nnc(NC(=O)[C@@H](NC(=O)c2cccc(C)c2)C(C)C)s1` the “activation” value was 0.557%.
With `COc1cc(C2C3=C(CCCC3=O)OC3=C2C(=O)CCC3)ccc1OCC(=O)Nc1ccccc1` the “activation” value was 1.24%.
For `Cc1nn(Cc2ccccc2)c(C)c1C(=O)N1CCN(CC(=O)Nc2ccccc2Cl)CC1`, the “activation” value was 2.59%.
With `O=c1[nH]c2cccnc2n(CCNc2ncc(C(F)(F)F)cc2Cl)c1=O` the “activation” value was -0.203%.
For `CCOc1cc(CN2CCCC(CO)(Cc3ccc(F)cc3F)C2)ccc1OC` (stereo not given), the “activation” value was 7.9%.
With `Cc1ccc(-c2cn(S(=O)(=O)c3cccc([N+](=O)[O-])c3)nc2N)cc1` the “activation” value was -0.713%.
In the case of `CSc1nnnn1-c1c(C)cc(C)cc1C`, the “activation” value is reported as 2.69%.
With `COc1ccc(CCn2ccc(O)c(Cc3ccc(Cl)cc3Cl)c2=O)cc1OC` the “activation” value was -0.71%.
With `CC(=O)n1c(C=Nc2ccccc2)c(O)c2ccccc21` the Potency was 20.6 µM (active).
In the case of `O=C(CNC(=O)c1ccccc1)NCC(=O)OCC(=O)c1ccccc1` (Bz-Gly-Gly-OPac), the “activation” value is reported as -0.384%.
In the case of `COc1cc(/C=C(\C#N)c2nc3ccccc3[nH]2)ccc1O`, the Potency is reported as 20.6 µM (active).
